In PubChem BioAssay AID624352 (Sanford-Burnham Center for Chemical Genomics, 2012):
In all, about 360,000 compounds went through this assay and about 2,600 (0.72%) were called active.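 The calls were made as follows: active = inhibition of the luminescence signal of 40% or more relative to plate controls, in a single-dose primary screen at 18.75 µM; inactive = the rest.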 This excerpt belongs to a sample that is enriched for actives.

Assay: HIF-2a reporter inhibitors, primary screen, luminescence, 786-0 RCC cells (AID 624352)
Conditions: 786-0 RCC cells HIF-2a reporter, luciferase luminescence, overnight; at 18.8 µM; hits give high values

Compound	inhibition
COCCNC(=O)c1ccc2c(c1)ncn2-c1ccc(C)c(Cl)c1	-31.7% (inactive)
CCOC(=O)/C(=C\c1ccc([N+](=O)[O-])cc1)C(=O)c1cc(C(C)=O)c(Nc2ccccc2)s1	8.67% (inactive)
C=CCn1c(SCCOc2ccc(OC)cc2)nnc1C(NC(=O)c1ccc(OC)cc1)C(C)C (stereo unspecified)	26.4% (inactive)
CCOC(=O)c1nn(-c2ccccc2F)c2nc(Nc3ccccc3)cc(=O)n12	7.21% (inactive)
CCOc1ccc(NCCC(=O)c2ccc3c(c2)OCO3)cc1	-129% (inactive)
CC(C)C[C@@H](N)c1nnc(SCC(=O)c2ccc(Cl)cc2)o1	56.9% (active)
CCOc1cc(/C=C(/C#N)c2ccc(Cl)cc2)cc(Cl)c1OCC(=O)O	91.8% (active)
O=C(C1=C[C@H](c2coc3ccccc3c2=O)C[C@H](OCc2ccc(CO)cc2)O1)N1CCN(Cc2ccccc2)CC1	25% (inactive)
O=C(NC(=S)N1CCN(Cc2ccccc2)CC1)c1ccccc1	3.06% (inactive)
CC(=O)Nc1ccc(CC#N)cc1	18.5% (inactive)
CCN(CC)CC(=O)Nc1sc2c(c1C(=O)c1ccccc1C)CCC2	31.1% (inactive)
COCc1cc(=O)n2[nH]c(C)c(-c3ccccc3)c2n1	11.1% (inactive)
COC(=O)c1c(NC(=O)C2CC(C)=C(C)CC2C(=O)O)sc2c1CCCCC2 (stereo unspecified)	16% (inactive)
COc1ccc(CN2CCn3ncc(C(=O)Nc4ccc(Cl)cc4Cl)c3C2=O)cc1	13.3% (inactive)
Cc1cccc(OCC(=O)OCC(=O)Nc2ccc(Cl)cn2)c1	11.3% (inactive)
NCCCCCC(=O)N/N=C/c1ccc2nccnc2c1	7.39% (inactive)
COc1ccc([N+](=O)[O-])cc1N(CC(=O)Nc1ccccc1C(=O)N1CCOCC1)S(C)(=O)=O	3.69% (inactive)
CO/N=C/CC(=O)c1ccc(OC)cc1	-11.6% (inactive)
CCOC(=O)C1(Cc2ccccc2C)CCCN(C(=O)c2ccc(COC)o2)C1 (stereo unspecified)	-190% (inactive)
COCCNc1ncnc2c1ncn2[C@H]1CN(Cc2ccc(OC)cc2)C[C@@H](CO)O1	-2.96% (inactive)
CC1=CC(C)(C)Nc2ccc(OC(=O)CN3C(=O)C4CCCCC4C3=O)cc21 (stereo unspecified)	85.2% (active)
O=C(NCc1cccnc1)C12CC3CC(CC(C3)C1)C2	21.4% (inactive)
CN(Cc1cccs1)C(=O)CN1C(=O)c2ccccc2S1(=O)=O	-66.1% (inactive)

Compound	inhibition
COc1ccc(NC(=O)C2C3C=CC(C3)C2C(=O)NCc2ccccn2)c(OC)c1 (stereo unspecified)	10.9% (inactive)
COc1cc(SC)ccc1C(=O)Nc1nc(C)cs1	77.6% (active)
COc1ccc(Br)cc1S(=O)(=O)N1CCN=C1C	13.2% (inactive)
CCC1Oc2ccccc2N(CC(=O)NCCCN2CCN(CC)CC2)C1=O (stereo unspecified)	4.83% (inactive)
Cc1cc(Cl)c(S(=O)(=O)Nc2ccc3c(c2)OCCO3)cc1OCC(N)=O	43.7% (active)
CC(NC(=O)CC1SC(N)=NC1=O)c1ccccc1 (stereo unspecified)	6.27% (inactive)
O=C(CCS(=O)(=O)c1ccccc1)NC1CCCC1	-146% (inactive)
Cc1cccc(NC(=O)C2CCCN(C(=O)NCc3ccccc3)C2)c1C (stereo unspecified)	0.73% (inactive)
CC(=O)Nc1c2c(nn1-c1ccc(C)cc1C)CS(=O)C2 (stereo unspecified)	4.45% (inactive)
OC(c1ccccc1)c1nccn1Cc1ccccc1 (stereo unspecified)	6.44% (inactive)
COc1ccc(OC)c2c(N)c(C#N)c(C(F)(F)C(F)(F)F)nc12	8.83% (inactive)
CC(C)C(=O)NC(NC(=S)NC1CCS(=O)(=O)C1)C(Cl)(Cl)Cl (stereo unspecified)	-1.77% (inactive)
CCOC(=O)C(=Cc1ccccc1)C(=O)c1ccccc1	86.9% (active)
Cc1cccc(-n2ncc(Cl)c(Cl)c2=O)c1	84.5% (active)
Cc1ccc(CNC(=O)COC(=O)C2CCC2)cc1	2.35% (inactive)
O=C(CS(=O)(=O)Cc1ccccc1)Nc1cccnc1	-1.93% (inactive)
NS(=O)(=O)c1cc2c(cc1Cl)NC(C(Cl)Cl)NS2(=O)=O (stereo unspecified)	2.3% (inactive)
CCC(C)Cn1c(O)cc2nn(-c3nc4ccccc4s3)c(=O)c-2c1C (stereo unspecified)	80.9% (active)
O=C(COC(=O)Cc1ccccc1F)NCCc1ccccc1	-1.26% (inactive)
C[C@]12c3[nH]c4ccc(Cl)cc4c3CCN1C(=O)[C@@H](CC(=O)NCCCn1ccnc1)C[C@@H]2C(=O)N1CCOCC1	6.91% (inactive)
CCN1CCN(C(=O)c2cc3cc4ccc(OC)cc4nc3s2)CC1	-78.9% (inactive)
Cc1c(CCC(=O)N[C@@H](CC(C)C)C(=O)O)c(=O)oc2c(C)c3oc4c(c3cc12)CCCC4	31.2% (inactive)
O=C(COc1cccc(F)c1)Oc1ccc(C(=O)c2ccccc2)cc1	-3.52% (inactive)

Compound	inhibition
Cc1ccccc1C(CC(=O)c1cccs1)C(C#N)C#N (stereo unspecified)	59.7% (active)
CC(=O)OCC1(O)CC23CCC4c5ccoc5CCC4(C)C2CCC1C3 (stereo unspecified)	7.41% (inactive)
CN1OC[C@@H]2CN(S(=O)(=O)c3cccc(C(F)(F)F)c3)[C@H](c3ccc(-c4cc5ccccc5o4)cc3)C[C@@H]21	50.8% (active)
C[C@@H]1CN([C@H](C)CO)C(=O)CCCn2nncc2CO[C@@H]1CN(C)S(=O)(=O)c1cccc(C#N)c1	13.2% (inactive)
COCCN(C(=O)CCC(=O)Nc1ccccn1)C(C(=O)NCCC(C)C)c1ccc(OC)cc1 (stereo unspecified)	12.7% (inactive)
O=C(CNC(=O)OCc1ccccc1)Oc1cc2oc(=O)cc(-c3ccccc3)c2cc1Cl	-13.9% (inactive)
CC(=O)Nc1ccc(NC(=O)CC2CCCC2)cc1	-38.5% (inactive)
CSc1nc(-c2ccccc2)nc(C(Cl)Cl)n1	77.8% (active)
NS(=O)(=O)c1ccc(CNC(=O)c2ccc(Cl)cc2[N+](=O)[O-])cc1	2.46% (inactive)
O=C(Nc1ccc(OCC(=O)N2CCOCC2)cc1)c1cc(F)c(F)cc1Cl	-39.3% (inactive)
C/C(=C\c1ccccc1)C1NC(=O)c2c(sc3c2CCCC3)N1 (stereo unspecified)	-140% (inactive)
CN1OC[C@@H]2CN(S(=O)(=O)c3cccc4ccccc34)[C@H](c3ccc(N4CCCCC4)cc3)C[C@@H]21	7.35% (inactive)
CC(=O)c1cccc(-c2ccc(CN3C(CC(C)C)C(=O)N(Cc4cn(CC5CCCCC5)nn4)CCS3(=O)=O)cc2)c1 (stereo unspecified)	4.21% (inactive)
O=c1cc(C(F)(F)F)[nH]c(=O)n1C1CCCCC1	3.85% (inactive)
COc1ccc(NC(=O)/C(Cl)=C(/Cl)S(=O)Cc2ccc(C)cc2)cn1 (stereo unspecified)	90.8% (active)
COc1cc(C=NC2CCCCC2)ccc1O	2.1% (inactive)
CCSc1sc(CC)cc1C=O	18.8% (inactive)
CN(C)CCNC(=O)c1cccc(-c2cnc3c(NC=O)cc(-c4cccc(C(F)(F)F)c4)cn23)c1	79.2% (active)
COc1cc(C2C(C(=O)c3sc(C)nc3C)=C(O)C(=O)N2CCN(C)C)cc(OC)c1OC (stereo unspecified)	17.5% (inactive)
COc1cccc(C(NC(C)=O)c2nc(-c3cnc4ccccc4c3)cs2)c1 (stereo unspecified)	-32.9% (inactive)
O=C(CSc1nc2cccc(F)c2c(=O)n1-c1ccccc1)Nc1ccc2c(c1)CCC2	-5.39% (inactive)
COc1ccc(CCNS(=O)(=O)c2ccc(F)cc2)cc1OC	9.4% (inactive)
Cc1cc(Br)cn2c(Cc3ccccc3C(F)(F)F)c(C3CCCCC3)nc12	7.15% (inactive)

Compound	inhibition
Cc1ccccc1C(=O)N1CCC(C(=O)Nc2ccc(S(=O)(=O)N(C)C(C)C)cc2)CC1	16.4% (inactive)
CCN(CC)S(=O)(=O)c1cccc(-c2n[nH]c(=S)n2/N=C/c2ccc(C(=O)OC)cc2)c1	20.2% (inactive)
O=C1C=C(c2ccc(Cl)cc2)C(=O)N1Nc1ccccc1	64.8% (active)
CC1CCCCN1S(=O)(=O)CCNC(=O)c1ccccc1 (stereo unspecified)	2.54% (inactive)
Cc1cc(O)ccc1-c1cc(C(=O)NCc2cc(C(F)(F)F)cc(C(F)(F)F)c2)[nH]n1	15.8% (inactive)
OCCC#Cc1ccc(N2C(c3ccsc3)=Cc3ccc(F)cc3C2c2c[nH]c3ccccc23)cc1 (stereo unspecified)	-21.5% (inactive)
CC1CCCN(C(=O)c2ccc3c(c2)C(=O)N(CCC2=CCCCC2)C3=O)C1 (stereo unspecified)	2.05% (inactive)
Cc1nc(N=C(N)N)nc2c(C)cccc12	15% (inactive)
O=[N+]([O-])c1ccc(CN2CC(N3CC=CC3)CS2(=O)=O)cc1 (stereo unspecified)	3.7% (inactive)
COc1ccccc1C(=O)c1ccccc1C(=O)c1ccccc1	12% (inactive)
COc1ccc(-c2cc(C(F)(F)F)nc(S(C)(=O)=O)n2)cc1OC	94.1% (active)
Cc1ccc(C(=O)N2CC(=O)Nc3ccccc32)o1	14.2% (inactive)
Cc1cccc(N2Cc3ccccc3C2=NC(=O)c2ccc(Cl)nc2)c1	-92.3% (inactive)
CCN(CC)CCOc1ccc2c(c1)C(=NNC(=O)c1ccccn1)c1cc(OCCN(CC)CC)ccc1-2	13.8% (inactive)
CC1(C(=O)O)CCN1C(=O)/C=C/c1ccccc1 (stereo unspecified)	3.94% (inactive)
CN1c2ccc(C=O)c3c(C=O)ccc(c23)N(C)C1(C)C	25.6% (inactive)
COc1ccc(N2CCN(C(=O)COC(=O)c3cccc(S(=O)(=O)Nc4ccccc4OC)c3)CC2)cc1	12.6% (inactive)
CSC1=NCCN1C(=O)c1ccc(S(=O)(=O)N2CCOCC2)cc1	4.81% (inactive)
COc1ccc(S(=O)(=O)N2C[C@H]3CON(C)[C@H]3C[C@H]2c2cccc(Br)c2)cc1	6% (inactive)
COC(=O)c1ccc(COc2ccc(/C=C/C(=O)c3ccc(OC)c(CSCC(=O)O)c3)cc2OC)cc1	-5.92% (inactive)
COCCNC(=S)Nc1cc(S(=O)(=O)N2CCOCC2)ccc1N1CCCCC1	11.9% (inactive)
CCCCOC(=O)CNc1nnc(SCC(=O)OCC)[nH]c1=O	16.2% (inactive)
